High-throughput results from PubChem BioAssay.
Hits are enriched below; roughly 12% of the tested compounds scored in any of these assays.
BAZ2B block – qHTS Assay for Inhibitors of BAZ2B | Bromodomain adjacent to zinc finger domain protein 2B (Homo sapiens), Q9UIF8 | AlphaScreen BAZ2B-H3K14Ac peptide displacement | Potency, µM (titrated, usually from 114 µM), inactives show top-dose activity change, negative = inhibition, hits mostly inhibitors | 360,000 tested, 4.4% active | AID 504333, 2011; note: potency is the fitted concentration of half-maximal effect; % is set by controls: 0 for no effect and ±100 for the full control effect; nearly all actives have a fitted effect of over 60% in size
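In this displacement format the biotinylated H3(5-23) peptide acetylated at Lys14 serves as ligand at 50 nM, with BAZ2B at 50 nM in PBS pH 7.4 containing 0.01% Tween-20. Donor and acceptor beads are 10 ug/mL final.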
PI5P4K alpha inh – qHTS for Inhibitors of phosphatidylinositol 5-phosphate 4-kinase (PI5P4K); Phosphatidylinositol 5-phosphate 4-kinase type-2 alpha (Homo sapiens), P48426; PI5P4Kalpha enzyme, ADP-Glo luminescence, 60 min; stronger effect = lower value; max response, %; 330,000 tested, 1.2% active; AID 652105, 2013; active = max response of -50% or lower; inconclusive = between -30% and -50%; inactive = -30% or higher; note: value at the top dose of about 77 µM; % is set by controls: 0 for no effect and ±100 for the full control effect
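Controls without substrate or without enzyme flank wells where PI5P4Kalpha converts substrate using 5 microM ATP (final). Incubation lasts 60 minutes at room temperature; ADP formed is read by ADP-Glo luminescence.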
PLK1 PBD inh – qHTS for Inhibitors of PLK1-PDB (polo-like kinase 1 - polo-box domain): Primary Screen. Serine/threonine-protein kinase PLK1 (Homo sapiens), P53350. Plk1 PBD binding of FITC phosphopeptide, fluorescence polarization. Potency, µM, for inactives: max response, negative = inhibition, hits mostly inhibitors. 360,000 tested, 2.8% active. AID 720504, 2013; note: potency is the fitted concentration of half-maximal effect; series mostly up to about 57 µM; % is set by controls: 0 for no effect and ±100 for the full control effect; nearly all actives have a fitted effect of over 65% in size
HP1b binding inh – HTS for Inhibitors of HP1-beta Chromodomain Interactions with Methylated Histone Tails; AlphaScreen HP1-beta / biotin-H3K9me3 peptide binding; 390,000 tested, 0.56% active; AID 540317, 2011; Chromobox protein homolog 1 (Homo sapiens), P83916; Potency, µM (titrated, usually from 114 µM), inactives show at the top dose activity change, negative = inhibition, hits mostly inhibitors; note: potency is the fitted concentration of half-maximal effect; nearly all actives have a fitted effect of over 70% in size
Target sequence (P83916 whole entry, looked up): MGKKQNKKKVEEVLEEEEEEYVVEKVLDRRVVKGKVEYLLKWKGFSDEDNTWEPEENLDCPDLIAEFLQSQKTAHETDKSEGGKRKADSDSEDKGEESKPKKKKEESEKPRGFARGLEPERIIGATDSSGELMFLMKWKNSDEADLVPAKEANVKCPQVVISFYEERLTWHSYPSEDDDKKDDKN
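HP1-beta protein (50 nM final) preincubated 30 min at room temperature with biotinylated H3(1-18)K9me3 peptide (50 nM) in PBS pH 7.4, 0.01% Tween-20, then compound added for 30 min. AlphaScreen streptavidin donor/nickel chelate acceptor beads (10 ug/mL final), 30 min dark, luminescence read.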
JMJD2A Tudor inh – qHTS Assay for Inhibitors of JMJD2A-Tudor Domain; Lysine-specific demethylase 4A (Homo sapiens), O75164; AlphaScreen JMJD2A-Tudor / H3K4me3 peptide binding; Potency, µM (titrated, usually from 114 µM), inactives show at the highest dose activity change, negative = inhibition, most hits filed as inhibitors; 390,000 tested, 4.4% active; note: potency is the fitted concentration of half-maximal effect; % is set by controls: 0 for no effect and ±100 for the full control effect; nearly all actives have a fitted effect of over 50% in size
G9a block – qHTS Assay for Inhibitors of Histone Lysine Methyltransferase G9a; Histone-lysine N-methyltransferase EHMT2 (Homo sapiens), Q96KQ7; G9a H3K9 monomethylation, AlphaScreen, 2 h; Potency, µM (titrated, usually from 102 µM), for inactives: top-dose activity, negative = inhibition, hits mostly inhibitors; 350,000 tested, 8.8% active; note: potency is the fitted concentration of half-maximal effect; % is set by controls: 0 for no effect and ±100 for the full control effect; nearly all actives have a fitted effect of over 75% in size
Target sequence (Q96KQ7 913-1193 limits assumed): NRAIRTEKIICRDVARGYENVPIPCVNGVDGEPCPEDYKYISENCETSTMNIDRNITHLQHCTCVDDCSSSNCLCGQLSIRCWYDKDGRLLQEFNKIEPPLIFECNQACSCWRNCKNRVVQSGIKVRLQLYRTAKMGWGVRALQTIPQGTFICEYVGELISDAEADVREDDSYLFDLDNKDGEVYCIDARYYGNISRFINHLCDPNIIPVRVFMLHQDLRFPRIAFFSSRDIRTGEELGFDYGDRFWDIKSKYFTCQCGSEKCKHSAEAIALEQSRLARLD
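AlphaScreen detection with an anti-monomethyl H3K9 antibody quantified product after a 2 h room-temperature reaction containing 500 nM biotinylated H3K9 peptide, 20 µM SAM and 20 nM enzyme, which had been preincubated 15 min with compound.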
* = called active by the depositor; ! = repeats disagree; [ ] = remark or other dose. Unless noted, calls come from the whole dose curve; as a rule, active = well fitted curve in the direction sought with a large enough effect; inconclusive = small, poorly fitted or top-dose-only effect, or another doubt; inactive = no such curve, though single readings can be large; an effect the other way counts as inactive or inconclusive.

`C=CCc1cccc(OC)c1OCCOCCNCCO` gave BAZ2B block 56µM*, PI5P4K alpha inh 3, PLK1 PBD inh 0%, HP1b binding inh -28%, JMJD2A Tudor inh 5.6µM* and G9a block 11µM*.
Screening O=C(Oc1ccc(C(=S)N2CCCCC2)cc1)c1ccccc1F returned BAZ2B block -17%, PI5P4K alpha inh 0, PLK1 PBD inh -9%, HP1b binding inh 26% and JMJD2A Tudor inh -12%.
Screening COCc1nnc(NC(=O)CCc2ccccc2)s1 returned BAZ2B block -14%, PI5P4K alpha inh -3, PLK1 PBD inh -11%, HP1b binding inh 63%, JMJD2A Tudor inh -12% and G9a block 11µM*.
Screening CCc1ccc(/C=C2/SC(=S)N(CCC(=O)Nc3cccc(C(=O)O)c3)C2=O)cc1 returned BAZ2B block 35µM*, PI5P4K alpha inh 5, PLK1 PBD inh inconclusive, HP1b binding inh -4% and JMJD2A Tudor inh 50µM*.
`O=C(ONc1ccc(N=NC(=O)c2ccccc2O)cc1)c1ccccc1` gave BAZ2B block 10µM*, PI5P4K alpha inh -58*, PLK1 PBD inh inconclusive, HP1b binding inh -12%, JMJD2A Tudor inh inconclusive and G9a block inconclusive.
Screening O=C1N(Cc2cccnc2)C[C@@H]2C[C@@H](c3ccccc3C#Cc3ccccc3)N3CCC[C@@]123 returned BAZ2B block -20%, PI5P4K alpha inh -2, PLK1 PBD inh -5%, HP1b binding inh 32%, JMJD2A Tudor inh -26% and G9a block 50µM*.
O=C(Nc1ccc(F)cc1)c1cccnc1Oc1ccccc1 was read as BAZ2B block 3%, PI5P4K alpha inh 5, PLK1 PBD inh 3%, HP1b binding inh 25%, JMJD2A Tudor inh 3% and G9a block 6%.
Screening CC(=O)[C@@H]1[C@@H](C(=O)c2ccccc2)[C@]2(C(=O)Nc3ccccc32)[C@H]2C=Cc3cc(F)ccc3N12 returned BAZ2B block inconclusive, PI5P4K alpha inh inconclusive, PLK1 PBD inh -29%, HP1b binding inh -31%, JMJD2A Tudor inh -36% and G9a block 8.9µM*.
`Cc1ccc(CNC(=O)c2ccc(Br)o2)cc1` gave BAZ2B block -22%, PLK1 PBD inh -11%, HP1b binding inh 8%, JMJD2A Tudor inh -9% and G9a block -57%[12.7 µM].
Screening Cn1c(CNC(=O)c2cccs2)n[nH]c1=S returned BAZ2B block 8%, PI5P4K alpha inh -4, PLK1 PBD inh -11%, HP1b binding inh 15%, JMJD2A Tudor inh 14µM* and G9a block 28µM*.
Screening COc1ccccc1-n1c(CNC(=O)c2ccc(S(=O)(=O)N3CCOCC3)cc2)n[nH]c1=S returned BAZ2B block inconclusive, PLK1 PBD inh -10%, HP1b binding inh 21%, JMJD2A Tudor inh 20µM* and G9a block 8.9µM*.
For CC(=O)Nc1ccc(NC(=O)CCc2ccc(C)o2)cc1 the results were BAZ2B block -19%, PI5P4K alpha inh 2, PLK1 PBD inh 0%, HP1b binding inh 21%, JMJD2A Tudor inh -7% and G9a block 19%.
For S=c1[nH]nc(-c2ccc3ncccc3c2)n1-c1ccc2c(c1)OCCO2 the results were BAZ2B block -16%, PI5P4K alpha inh -18, PLK1 PBD inh -9%, HP1b binding inh 1%, JMJD2A Tudor inh inconclusive and G9a block 2.2µM*.
`Cc1ccc(C)c(N=Cc2ccc(-c3ccc([N+](=O)[O-])cc3)o2)c1` gave BAZ2B block inconclusive, PI5P4K alpha inh -7, PLK1 PBD inh -6%, HP1b binding inh inconclusive, JMJD2A Tudor inh 56µM* and G9a block 35µM*.
COc1ccc(NC(=O)Cn2ncc3c4ccccc4n(Cc4ccccc4)c3c2=O)cc1OC was read as BAZ2B block -6%, HP1b binding inh 37%, JMJD2A Tudor inh -2% and G9a block 6%[59 µM].
COc1ccc(OCCNC(=O)C2(C)CCN2Cc2ccc3ccccc3c2)cc1 (configuration not stated) was read as PI5P4K alpha inh 15 and PLK1 PBD inh -15%.
O=C(Nc1ccc(F)c(Cl)c1)C1CCN(S(=O)(=O)c2ccc3[nH]c(=O)ccc3c2)CC1 was read as BAZ2B block 5%, HP1b binding inh 24%[57 µM], JMJD2A Tudor inh -1% and G9a block 1%[59 µM].
Screening Cc1ccc(NS(=O)(=O)c2ccc(-c3ccccc3)cc2)cc1C returned JMJD2A Tudor inh -13%.
`COc1cc(C(=O)NC(=S)Nc2ccc3c(c2)C(=O)N(C)C3=O)cc(OC)c1OC` gave BAZ2B block -29%, PI5P4K alpha inh 1, PLK1 PBD inh -18%, HP1b binding inh -13%, JMJD2A Tudor inh inconclusive and G9a block 45µM*.
CN(C)c1ccc(C=C2C=C(c3ccccc3)OC2=O)cc1 was read as PI5P4K alpha inh -13 and PLK1 PBD inh -1%.
For COc1ccc(S(=O)(=O)N2CCN(Cc3ccccc3OC)CC2)cc1 the results were PI5P4K alpha inh 4 and PLK1 PBD inh -1%.
`CC1C(=O)C(C)(C)C(=O)OC1c1ccc([N+](=O)[O-])cc1` (configuration not stated) gave BAZ2B block -14%, PI5P4K alpha inh -3, PLK1 PBD inh -7%, HP1b binding inh 48%, JMJD2A Tudor inh 2% and G9a block 50µM*.
For O=C(CN1CCN(C(=O)C2CCCO2)CC1)Nc1ccc(Cl)c(Cl)c1 (configuration not stated) the results were BAZ2B block -7%, PI5P4K alpha inh 1, PLK1 PBD inh 2%, HP1b binding inh 34%, JMJD2A Tudor inh 9% and G9a block 79µM*.
O=C(O)c1ccc(-n2c(-c3ccccc3)n[nH]c2=S)cc1 was read as BAZ2B block -3%, PLK1 PBD inh -7%, HP1b binding inh 34%, JMJD2A Tudor inh 28µM* and G9a block inconclusive.
